Inconclusive results are not listed. Activity calls are given as the source filed them. Rule for the calls: active = hit-call score of the fitted dose curve at least 0.9, where 1 is the maximum; inconclusive = response in the unintended direction; inactive = score below 0.9.

Muscarinic acetylcholine receptor M2 (Homo sapiens), sequence (P08172 whole entry, looked up): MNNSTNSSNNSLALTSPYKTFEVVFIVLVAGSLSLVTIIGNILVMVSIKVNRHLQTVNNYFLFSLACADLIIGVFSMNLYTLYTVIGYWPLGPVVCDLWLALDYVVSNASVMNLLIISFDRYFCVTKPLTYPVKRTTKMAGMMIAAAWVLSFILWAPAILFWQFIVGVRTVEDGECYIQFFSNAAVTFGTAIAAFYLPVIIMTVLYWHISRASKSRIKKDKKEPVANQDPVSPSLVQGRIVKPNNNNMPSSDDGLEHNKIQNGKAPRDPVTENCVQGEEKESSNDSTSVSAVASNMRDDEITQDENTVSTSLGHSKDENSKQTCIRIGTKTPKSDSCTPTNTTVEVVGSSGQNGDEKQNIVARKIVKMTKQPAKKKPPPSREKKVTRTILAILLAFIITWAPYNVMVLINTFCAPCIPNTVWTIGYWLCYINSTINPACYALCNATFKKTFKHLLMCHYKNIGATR

This test addresses Muscarinic acetylcholine receptor M2 (Homo sapiens) (UniProt P08172). Put plainly: NVS_GPCR_hM2: NovaScreen (NVS) G Protein-Coupled Receptor Assay for human Muscarinic, M2 Receptor (AID 2283273). The protocol:
NVS_GPCR_hM2 is a biochemical, single-readout assay that uses extracted gene-proteins from CHO in a cell-free assay. Measurements were taken 1 hour after chemical dosing in a 96-well plate.NVS_GPCR_hM2 is one of one assay component(s) measured or calculated from the NVS_GPCR_hM2 assay. It is designed to make measurements of radioligand binding, a form of binding reporter, as detected with scintillation counting signals by Filter-based radiodetection technology.Data from the assay component NVS_GPCR_hM2 was analyzed into 1 assay endpoint. This assay endpoint, NVS_GPCR_hM2, was analyzed in the positive analysis fitting direction relative to DMSO as the negative control and baseline of activity. Using a type of binding reporter, loss-of-signal activity can be used to understand changes in the binding as they relate to the gene CHRM2. Furthermore, this assay endpoint can be referred to as a primary readout, because the performed assay has only produced 1 assay endpoint. To generalize the intended target to other relatable targets, this assay endpoint is annotated to the gpcr intended target family, where the subfamily is rhodopsin-like receptor.
Binding assays used specific radioligands (tritiated, iodinated) with non-radioactive competitive displacement ligands in agonist or antagonist protocols (as indicated) and various reference compounds and inhibitors to titrate specific binding to receptors and transporters. Most enzyme assays (CYPs, kinases, phosphatases, proteases, HDACs) used recombinant protein and specific substrates (fluorescence mostly, some colorimetric and radioactive) and inhibitors, followed by a biochemical separation of substrate and product. All assays for the biochemical HTS were initially run in duplicate at a single concentration (10 uM for CYP450 assays and 25 uM for all others). […] Each assay was run with positive and negative controls, and concurrent controls on every plate. The follow-up (secondary) screen tested active chemical-pairs in concentration series, as well as a few additional assays not tested in the primary screen, some selected negative inactives, and several cases re-run in the concentration series for confirmatory purposes.
By AC50 is commonly meant the concentration giving half of the maximal activity seen. Turning to `CCCCCCCCCCCC[N+](C)(C)C`, the AC50 was 1390 nM (active).
In the case of `CN(C)c1ccc(C(=C2C=CC(=[N+](C)C)C=C2)c2ccc(N(C)C)cc2)cc1` it was 939 nM (active); in that of `NCc1cccc(C2CCN(C(=O)c3ccc(C#Cc4ccccc4F)o3)CC2)c1`, 923 nM (active).
In the case of `CN(C)C(=O)C1(N2CCCCC2)CCN(CC[C@@]2(c3ccc(Cl)c(Cl)c3)CN(C(=O)c3ccccc3)CCO2)CC1` it was 6820 nM (active).
Take `c1ccc(C[n+]2cccc3ccccc32)cc1`: the AC50 is 9200 nM (active).
Next, `Cc1occc1C(=O)Nc1ccc(C(=O)N2CCC(F)(F)/C(=C\C(=O)N3CCC(N4CCCCC4)CC3)c3ccccc32)cc1`: 4430 nM (active); `COc1ccc2cc(S(=O)(=O)N[C@H](CC(=O)N[C@H](Cc3ccc(CN4[C@H](C)CCC[C@@H]4C)cc3)C(=O)N(C)C(C)C)c3ccc4c(c3)OCO4)ccc2c1`: 535 nM (active); `Clc1cc(Cl)c2c(c1)N=C1CCCCCN1C2`: 1170 nM (active).
Next, `CCOC(=O)O[C@H](C)OC(=O)c1ccc2c(c1)cc(C(=O)NC1CCN(C(C)C)CC1)n2Cc1cc(-c2ccc(Cl)s2)on1`: 3640 nM (active).
In the case of `O=C1c2ccccc2C(=O)N1CCc1noc(-c2ccc(CN3CCCCCC3)s2)n1` it was 2830 nM (active).

For the origin of these results see PubChem BioAssay (EPA / NIEHS).
